About 280 (0.082%) of roughly 340,000 compounds were called active.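 Rule for the calls: active = percent activation above the mean of all tested compounds plus 3 SD (cut at about 19% in these data); inactive = the rest.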 Many of the other results were omitted from the sample, so actives are more common in it than they were.

The target in this assay is cAMP-dependent protein kinase type I-alpha regulatory subunit (Bos taurus) + cAMP-dependent protein kinase catalytic subunit beta (Mus musculus) (UniProt P00514+P68181). The assay can be described thus: activators of PKA-R1A holoenzyme, primary screen, biochemical, fluorescence polarization, Cy5-IP20, bovine R1A, mouse PKAc (AID 504707).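 Note: higher means more PKAc released from R1A so a rise in polarization.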 Conditions: PKA-R1A dissociation, at 11.4 µM, active compounds read high, scaled: DMSO 0%, 113 µM cGMP 100%.
For the compound `Cc1ccn(CC(=O)NC2CCCN(Cc3ccccc3F)C2)n1` (centres undefined), the activation is 3.67% (inactive).

For `COC(=O)[C@H]1Cc2cnoc2C[C@]1(C)C(=O)O`, the activation is 4.79% (inactive).

Regarding `Cc1ccc([C@H]2N[C@]3(CCCN(Cc4ccccc4)C3=O)[C@H]3C(=O)N(Cc4ccccc4)C(=O)[C@@H]23)cc1`, the activation is 3.96% (inactive).

`COc1cc2ccc(C(C)=O)c(O)c2cc1OC`: the activation is 4.58% (inactive).

`COc1ccccc1N1CC(C(=O)Nc2nnc(SCC(=O)NCC3CCCO3)s2)CC1=O` (centres undefined): the activation was 0.23% (inactive).

As for `COc1ccc(CNc2nnnn2C)cc1`, the activation was 19.2% (active).

Turning to `COc1cc(Br)c(-c2sc(Nc3ccccc3)n[n+]2-c2ccccc2)cc1OC`, the activation was -4.44% (inactive).

On to `O=C(CNC(=O)N1CC(=O)Nc2ccccc21)Nc1ccc(Br)cc1F`, for which the activation was -0.99% (inactive).

For `CC(=O)Nc1ccc(SCC(=O)NC(=O)c2ccc(Cl)cc2)cc1`, the activation was 2.13% (inactive).

Regarding `CCN1CCN(CCNC(=O)c2ccc3c(c2)NC(=O)/C(=C\c2cccc(Cl)c2)S3)CC1`, the activation was -8.75% (inactive).

For `NC(CSC(c1ccccc1)(c1ccccc1)c1ccc(-c2ccccc2)cc1)C(=O)O` (centres undefined), the activation was -6.56% (inactive).

For the compound `CC(C)CCC(=O)Nc1cc(S(=O)(=O)N2CCOCC2)ccc1N1CCCC1`, the activation is -1.93% (inactive).

Regarding `CN(Cc1c(F)cccc1Cl)C(=O)COC(=O)Cn1cnc2ccccc2c1=O`, the activation is 0.6% (inactive).

Turning to `Cc1ccc(-c2ccc(CN3C(C(C)C)C(=O)N(Cc4cn(CCC5OCCO5)nn4)CCS3(=O)=O)cc2)cc1` (centres undefined), the activation is -8.79% (inactive).

With `CCOC(=O)C1CCN(C(=O)c2ccc3c(=O)n4nc(Nc5ccccc5CC)sc4nc3c2)CC1`, the activation was -0.99% (inactive).

Consider `COc1ccc(NC(=O)c2ccc(C#CC(C)(C)O)cc2)cc1`, for which the activation was 23.1% (active).

Turning to `CC(C)NC(=O)Nc1ccc2c(c1)C(=O)N([C@H](C)CO)C[C@H](C)[C@@H](CN(C)Cc1ccc(C(F)(F)F)cc1)OCCCC[C@@H](C)O2`, the activation was 3.01% (inactive).

In the case of `COc1cccc(NC(=O)Nc2ccc(F)cc2)c1`, the activation was 9.12% (inactive).

As for `C#CCN(C[C@@H]1[C@@H](OC(=O)NC2CC2)[C@@H](OC(=O)NC2CC2)Cn2c(=O)ccc(=O)n21)S(=O)(=O)c1ccc(C)cc1`, the activation was -6.57% (inactive).

In the case of `C[C@H]1CN([C@@H](C)CO)C(=O)CCCn2cc(nn2)CO[C@@H]1CN(C)S(=O)(=O)c1ccccc1C#N`, the activation was -3.32% (inactive).

`O=Cc1cn(CCOc2ccc(F)cc2)c2ccccc12`: the activation is 1.87% (inactive).

Take `Cc1ccccc1N1CC(C(=O)Nc2nnc(SCCC3OCCO3)s2)CC1=O` (centres undefined): the activation is -0.56% (inactive).

On to `COc1ccc(CN2C(=O)C(CC(=O)NCCCCc3ccccc3)CC(C(=O)N3CCOCC3)=C2C)cc1` (centres undefined), for which the activation was -0.11% (inactive).

As for `Cc1cccn2c(=O)c3cc(C(=O)NCCN4CCOCC4)c(=N)n(Cc4cccnc4)c3nc12`, the activation is 5.89% (inactive).

With `CSc1ncnc2c1ncn2CCCNCc1ccco1`, the activation is -1.79% (inactive).

As for `CCOC(=O)c1cc(-c2sc(NC(=O)c3ccccc3)nc2C)n(-c2ccc(Br)cc2)n1`, the activation is 4.25% (inactive).

For `Cc1ccc(CCNC(=O)CN2C(=O)CSc3ccc(S(=O)(=O)N4CCOCC4)cc32)cc1`, the activation is -7.23% (inactive).

With `COCOCCn1cc(CN2CCS(=O)(=O)N(Cc3ccc(-c4ccccc4)cc3)C(CC(C)C)C2=O)nn1` (centres undefined), the activation is -7.1% (inactive).

Regarding `O=C(Nc1cccc(C(=O)O)c1)/C(=C\c1ccccc1)NC(=O)c1ccc(Br)o1`, the activation was 3.24% (inactive).

On to `N#Cc1ccc(OCC(=O)Nc2nc(-c3ccccn3)cs2)cc1`, for which the activation is 8.97% (inactive).

Regarding `Cc1ccc(S(=O)(=O)N(CCc2ccccc2)c2ccc3c(c2)C2CC3CCN2C(=O)OCc2ccccc2)cc1` (centres undefined), the activation is -0.4% (inactive).

As for `CCc1noc(C)c1C(=O)OCC(=O)c1ccc(NC(=O)CC(C)C)cc1`, the activation is -17.9% (inactive).

On to `Cc1cccc(S(=O)(=O)N(C)C[C@H]2OCc3cnnn3CCCC(=O)N([C@@H](C)CO)C[C@H]2C)c1`, for which the activation was 7.92% (inactive).

`Cc1cc(/C=C2/SC(=O)N(CC(=O)N3CCCC3)C2=O)c(C)n1C`: the activation is -2.71% (inactive).

Regarding `CC(=NNC(N)=O)C1CC2CCC1CC2` (centres undefined), the activation is -3.74% (inactive).

With `CNC(=O)C[C@H]1C(=O)N(c2ccc(OC)cc2)C[C@@H]1Cc1ccccc1`, the activation was -2.17% (inactive).

As to `CC1(c2cccc(N)c2)OCCO1`, the activation is -5.54% (inactive).

Consider `Cc1ccn(C(CC(=O)c2ccc(Br)cc2)C(=O)O)n1` (centres undefined), for which the activation is -7.77% (inactive).

Take `CCCc1ccc(S(=O)(=O)N2CCN(C(=O)c3cc(C)on3)CC2)cc1`: the activation is 8.59% (inactive).

For the compound `CCN(C(=O)C1CCCN(c2nc(-c3ccc(OC)cc3)no2)C1)c1ccc(OC)cc1` (centres undefined), the activation was -6.29% (inactive).

With `COc1ccc(NC(=O)N(C)C[C@@H]2OCc3cn(nn3)CCCC(=O)N([C@H](C)CO)C[C@H]2C)c(OC)c1`, the activation is 1.93% (inactive).

In the case of `CCOc1cc(C(=O)Nc2c(C)ccc3nsnc23)cc(OCC)c1OCC`, the activation was 19.5% (active).

As for `CC(C)CC1C(=O)N(Cc2cn(Cc3ccco3)nn2)CCS(=O)(=O)N1Cc1ccc(-c2ccc(Cl)c(Cl)c2)cc1` (centres undefined), the activation is -7.28% (inactive).

`COCCNC(=O)CSc1nc(N)c(NC(=O)c2ccco2)c(=O)[nH]1`: the activation is 5.93% (inactive).

Consider `CCc1ccc(OC(C)C(=O)Nc2ccc(S(=O)(=O)Nc3cc(C)on3)cc2)cc1` (centres undefined), for which the activation is -6.6% (inactive).

As for `N#Cc1ccccc1CN1C(=O)S/C(=C/c2cccn2-c2cccc(C(=O)O)c2)C1=O`, the activation is 26.4% (active).

`O=C(NCCOc1ccccc1)c1ccccc1F`: the activation is -12.1% (inactive).

`CCOC(=O)C1CCCN(S(=O)(=O)c2ccc3c(c2)C(C)(C)C(=O)N3C)C1` (centres undefined): the activation was -3.23% (inactive).

Regarding `COc1ccc(S(=O)(=O)N2CCC(C(=O)NCCC(=O)NCCc3cccc(F)c3)CC2)cc1`, the activation was -4.12% (inactive).

In the case of `CC(C)CC1C(=O)N(Cc2cn(CC3CCCCC3)nn2)CCS(=O)(=O)N1Cc1ccc(-c2ccc(Cl)cc2)cc1` (centres undefined), the activation was -4.01% (inactive).

With `CCOC(=O)C=Cc1ccc(C(=O)OCC)[nH]1`, the activation was 1.4% (inactive).

On to `O=C1[C@H]2[C@@H](c3ccc(C(F)(F)F)cc3)N[C@]3(CCCN(Cc4ccc(Br)cc4)C3=O)[C@H]2C(=O)N1Cc1ccccc1`, for which the activation was -1.26% (inactive).

Take `COc1ccc(NS(=O)(=O)c2ccc(NC(=O)c3ccc(N(C)S(C)(=O)=O)cc3)cc2)cc1`: the activation is 9.45% (inactive).

`Cc1cccc(C(=O)C(O)(c2ccccc2)C2CCCCC2=O)c1` (centres undefined): the activation was -0.27% (inactive).

With `C[C@H](CO)N1C[C@H](C)[C@@H](CN(C)Cc2ccc3c(c2)OCO3)OCc2cnnn2CCCC1=O`, the activation was -8.89% (inactive).

On to `CC1=C(C(=O)N(C)C)CC(CC(=O)NCCc2ccccn2)C(=O)N1CCC1=CCCCC1` (centres undefined), for which the activation is 3.98% (inactive).

Regarding `CCN(CC)C(=O)C1=C(C)N(Cc2ccccc2)C(=O)C(CC(=O)NC(c2ccccc2)c2ccccc2)C1` (centres undefined), the activation was -7.55% (inactive).

In the case of `COc1ccc(C=C2CCC3C(CCCC34OCCO4)C2=O)cc1` (centres undefined), the activation is -11.2% (inactive).

Take `C[C@@H]1CCCCO[C@H](CN(C)Cc2ccccc2)[C@@H](C)CN([C@H](C)CO)C(=O)c2cc(NS(=O)(=O)c3ccc(Cl)cc3)ccc2O1`: the activation is -4.59% (inactive).

As for `CC1C(=O)N(Cc2cn(CC3CCCCC3)nn2)CCS(=O)(=O)N1Cc1ccc(-c2cccc(N(C)C)c2)cc1` (centres undefined), the activation is -4.48% (inactive).

For the compound `CCN(CC)C(=O)C1=C(C)N(Cc2ccc(F)cc2)C(=O)C(CC(=O)NC2CCCC2)C1` (centres undefined), the activation was 12.1% (inactive).

As for `C#CCN(C[C@H]1[C@H](OC(=O)NC2CCCC2)[C@H](OC(=O)NC2CCCC2)C[C@H]2C(=O)N(c3ccccc3)C(=O)[C@@H]12)S(=O)(=O)c1ccc(C)cc1`, the activation is 7.98% (inactive).

For the compound `Cc1ccccc1OS(=O)(=O)c1cccc([N+](=O)[O-])c1`, the activation is 15.6% (inactive).

On to `Cn1nnnc1NCc1ccc(Cl)c(Cl)c1`, for which the activation was -9.38% (inactive).

As for `C[C@@H]1CN([C@H](C)CO)C(=O)CCCn2cc(nn2)CO[C@H]1CN(C)S(=O)(=O)c1ccc(Oc2ccccc2)nc1`, the activation was -8.71% (inactive).

`O=C(COC(=O)c1cccc(Cl)c1Cl)NC1CCCCCC1`: the activation was -4.58% (inactive).

As for `Cc1ccc(NC(=O)COC(=O)CN2CCSC2=O)cc1F`, the activation is -5.13% (inactive).

Regarding `O=S(=O)(c1ccc(Cl)s1)N1CCC2(CC1)OCCO2`, the activation is -0.53% (inactive).

On to `Cc1ccnc(SC2CC(=O)N(c3ccccc3)C2=O)n1` (centres undefined), for which the activation was 8.38% (inactive).

As for `CC1CCN(C(=O)CSc2nnc(-c3ccco3)n2N)CC1`, the activation is -3.33% (inactive).

As to `C[C@H](CO)N1C[C@H](C)[C@@H](CN(C)S(=O)(=O)c2ccc(Oc3ccccc3)cc2)OCc2cn(nn2)CCCC1=O`, the activation is 1.58% (inactive).

As for `CC1(C)NC(=O)N(CC(=O)Nc2ccc(-c3ccccc3)cc2)C1=O`, the activation is -8.93% (inactive).

For `C[C@H](CO)N1C[C@H](C)[C@@H](CN(C)C(=O)c2cccc(F)c2)Oc2cc(-c3cncnc3)ccc2S1(=O)=O`, the activation is 0.35% (inactive).

As to `COc1ccc(C(=O)Nc2ccc(-n3nncc3C(C)(C)C)cc2)cc1`, the activation was -6.01% (inactive).

For `Cc1cccc(NS(=O)(=O)c2cc(Cl)ccc2Cl)n1`, the activation is -4.38% (inactive).

In the case of `CCCNC(=O)C1CC(=O)N(c2ccc(OCc3ccccc3)cc2)C1` (centres undefined), the activation is 3.3% (inactive).

Regarding `Cc1ccc(S(=O)(=O)NN=C2CC(C)(C)CC(=O)C2(C)C)cc1`, the activation was -0.8% (inactive).

For the compound `CCCn1nnnc1NCc1ccc(OC)cc1`, the activation was -2.85% (inactive).

Take `COc1cccc(NC(=O)N(C)C[C@@H]2Oc3ncc(Br)cc3C(=O)N([C@@H](C)CO)C[C@H]2C)c1`: the activation is -5.28% (inactive).

On to `CCOc1cc(C(=O)Nc2ccc(S(=O)(=O)Nc3cnc4ccccc4n3)cc2)cc(OCC)c1OCC`, for which the activation is -1.58% (inactive).

On to `Cc1ccc(C(=O)O)cc1-c1ccc(/C=C2\SC(=O)N(CC(=O)Nc3ccc4c(c3)OCO4)C2=O)o1`, for which the activation was 0.69% (inactive).

As for `CCc1ccccc1OCC(=O)Nc1nnc(C2CC2)s1`, the activation is 8.59% (inactive).

Turning to `COCC(=O)N(C)C[C@H]1Oc2cc(Br)ccc2S(=O)(=O)N([C@H](C)CO)C[C@H]1C`, the activation was -4.65% (inactive).

Take `COc1ccc(NC(=O)COC(=O)C2COc3ccccc3O2)cc1` (centres undefined): the activation was 11.1% (inactive).

Values taken from PubChem BioAssay AID504707 (The Scripps Research Institute Molecular Screening Center, 2011).
